# PubChem BioAssay AID2315 (National Center for Advancing Translational Sciences (NCATS), 2010)
# The whole screen tested about 290,000 compounds, of which about 27,000 (9.3%) were called active. Cut-off read from the data, not from the text of the source: active = inhibition mostly above about 28% (no sharp cut-off); inactive = mostly below about 43%. The entries come from a sample that favours actives as a whole.
# Assay: A qHTS for Small Molecule Inhibitors of Shiga Toxin; note: 0% is about no effect
# Conditions: Vero cells, Shiga toxin protein synthesis inhibition reporter; at 38.7 µM, hits give high values
row,Structure (SMILES),inhibition
1,COc1ccc(CCNc2nc(C)cc(C)n2)cc1OC,23.6% (inactive)
2,Cc1ccc2c(C)c(C(=O)N(C)CCC3CCCCO3)oc2c1C (configuration not stated),55.6% (inactive)
3,CC(=O)N1CCN(CC(C)(C)NS(=O)(=O)c2ccc(C)cc2)CC1,-4.99% (inactive)
4,COc1cc(OC)cc(C(=O)NCCCn2ccnc2)c1,13.8% (inactive)
5,CC(NS(=O)(=O)c1ccc(Br)cc1)C(=O)NCC1CCCO1 (configuration not stated),25% (inactive)
6,CCOc1ccc(NC(=O)[C@H](C)NC(=O)C2CC(=O)N(c3ccc(OC)cc3)C2)cc1 (some centres not stated),-4.28% (inactive)
7,Cc1oc2c(C)c3oc(=O)c(CC(=O)N[C@@H](CC(C)C)C(=O)N[C@@H](Cc4ccccc4)C(=O)O)c(C)c3cc2c1C,-6.95% (inactive)
8,Cc1ccc(C(=O)NNC(=O)c2cccs2)cc1,86.5% (active)
9,CCC(=O)Nc1nnc(S(=O)(=O)N(CC(C)C)c2ccccc2)s1,1.25% (inactive)
10,Cc1ccc2c(c1)c1ncn(CCC3=CCCCC3)c(=O)c1n2C,1.3% (inactive)
11,CN=C1S/C(=C\c2c(OC)cc(OC)cc2OC)C(=O)N1C,-8.5% (inactive)
12,CC1CCN(CC(=O)c2c[nH]c3ccccc23)CC1,15.1% (inactive)
13,COC(=O)CSc1nnc(NC(=O)CCc2ccccc2)s1,10.7% (inactive)
14,CC1C(=O)C(C)C(c2ccc(O)cc2)NC1c1ccc(O)cc1 (configuration not stated),-9.62% (inactive)
15,O=C(CN1C(=O)/C(=C/c2ccccc2F)Sc2ccccc21)NCc1cccnc1,13.6% (inactive)
16,CC(=O)c1ccc2c(ccc3ccccc32)c1,50.4% (active)
17,COC(=O)N/N=C/c1cn(CCCOc2ccc(C)cc2)c2ccccc12,37.2% (active)
18,COc1ccc(S(=O)(=O)N2CCCC(C(=O)Nc3ccc(NC(=O)c4ccccn4)cc3)C2)cc1 (configuration not stated),63.5% (active)
19,O=C(NCC(=O)N1CCN(c2ccccc2F)CC1)c1cccs1,26.2% (inactive)
20,CC1=C(C(=O)OC2CCCCC2)C(c2ccccc2F)NC(=O)N1 (configuration not stated),4.41% (inactive)
21,COc1ccc([N+](=O)[O-])cc1NC(=O)CCc1ccccc1,17% (inactive)
22,COCCNc1ncnc2c1nc1n2CCCC1,-7.74% (inactive)
23,Cc1ccc(CN2CCNC(=O)C2CC(=O)NCc2csc(C(C)C)n2)cc1 (configuration not stated),-6.42% (inactive)

row,Structure (SMILES),inhibition
1,CC(C)C[C@H](NC(=O)N1CCn2c1nc1ccccc12)C(=O)NC1CC1,23.3% (inactive)
2,Nc1cccc(CCc2nc3ccccc3[nH]2)c1,91.8% (active)
3,Cc1nn(C)cc1/C=N/NC(=O)c1sc2ccccc2c1Cl,25% (inactive)
4,C=CCNC(=O)c1ccc2c3n(nc2c1)-c1ccc(C)cc1CO3,83.8% (active)
5,O=C(NC1CC1)c1ccc(-c2ccccc2)cc1,97.2% (active)
6,CCOC(=O)c1cc(C)nc(S(C)(=O)=O)c1C#N,47.2% (inactive)
7,CCN(CC)c1ccc(C(=O)N/N=C(\C)c2cccc(OC)c2)cc1,22.3% (inactive)
8,CCCc1cc(=O)oc2cc(OCC(=O)Nc3ccc(CN4CCOCC4)cc3)c(Cl)cc12,-1.59% (inactive)
9,COc1ccc(N2CCN(C(=O)CCc3nc(-c4ccc(C)cc4)no3)CC2)cc1,-8.71% (inactive)
10,Cc1nn(CC(=O)NCC2CCCO2)c(=O)c2cc3ccccc3n12 (configuration not stated),1.03% (inactive)
11,CCOc1ncccc1C(=O)NCCc1ccc(OC)cc1,-6.94% (inactive)
12,COc1ccc(CSc2nnnn2-c2ccc(O)cc2)cc1F,19.9% (inactive)
13,C=CCn1c(CCNC(=O)c2cccs2)n[nH]c1=S,2.22% (inactive)
14,Cc1cc(-c2ccc(C)c(S(=O)(=O)Nc3ccc(S(N)(=O)=O)cc3)c2)on1,29.3% (inactive)
15,COc1ccccc1Oc1nc(-c2cccnc2)nc2ccccc12,10.4% (inactive)
16,Cc1cc(-c2ccc(C)c(S(=O)(=O)NCCCN(Cc3ccccc3)C(C)C)c2)on1,-6.03% (inactive)
17,Cc1ccc(S(=O)(=O)Nc2nc3ccccc3s2)cc1[N+](=O)[O-],-15.3% (inactive)
18,CN(CCOc1ccccc1)C(=O)c1cc(COc2c(F)cccc2F)on1,28.4% (inactive)
19,Cc1cc(CO)nn1-c1ccc([N+](=O)[O-])cc1,12.4% (inactive)
20,CC(C)(C)c1ccc(NC(=O)NCc2ccco2)cc1,74.2% (active)
21,O=C(Nc1cccc(-c2cscn2)c1)C1CCN(Cc2ccsc2)CC1,-4.07% (inactive)
22,CN(C)c1ccc(C(CC(=O)O)C(=O)O)cc1 (configuration not stated),73.8% (active)
23,CCCOc1cccc(C(=O)Nc2ccccc2C(=O)N2CCN(C)CC2)c1,1.15% (inactive)

row,Structure (SMILES),inhibition
1,O=C(Nc1cccc(-c2cccc(Cl)c2)c1)C1CCN(C2CCC2)CC1,18.3% (inactive)
2,COc1cc2c(cc1OC)C(C)N(S(=O)(=O)c1cnc(Cl)c(Cl)c1)CC2 (configuration not stated),-3.13% (inactive)
3,O=C(OCC(=O)c1cccs1)C1=COCCO1,98.9% (active)
4,Cc1ccc(CN(C)Cc2cc(=O)oc3cc(C)c(Cl)cc23)cc1,7.75% (inactive)
5,Cc1ccn2c(=O)c(C(=O)NCCC3=CCCCC3)c(O)nc2c1,0.166% (inactive)
6,CC(=O)c1sc(NC(=O)C2=NN(c3ccccc3)C(=O)CC2)nc1C,21.6% (inactive)
7,O=C(c1cccnc1)N1CCN(S(=O)(=O)c2cccs2)CC1,-10.5% (inactive)
8,O=C(Nc1cccnc1Cl)c1cc(-c2ccccc2O)on1,73.1% (active)
9,NC(=O)CN1CCCC1c1ccc2c(c1)OCCO2 (configuration not stated),-2.56% (inactive)
10,CCN(CC)S(=O)(=O)c1ccc(N2CCOCC2)c(NC(=O)C2COc3ccccc3O2)c1 (configuration not stated),4.87% (inactive)
11,Cc1ccc(Nc2nnc(SCC(=O)c3cc4ccccc4o3)s2)cc1C,19.8% (inactive)
12,Cc1ccc(-c2csc(NC(=O)Cn3[nH]c(=O)c4ccccc4c3=O)n2)cc1,42.6% (inactive)
13,CCOc1ccccc1NC(=O)NC1CCCCCCC1,-4.06% (inactive)
14,COc1ccc(/C=C/C(=O)Nc2ccc3c(c2)OCCO3)cc1OC,35.4% (inactive)
15,COc1cccc(CNS(=O)(=O)c2ccc3c(c2)CC(C)N3C(=O)C2CCC2)c1 (configuration not stated),-3.12% (inactive)
16,COc1ccccc1C(=O)NNC(=O)c1ccc(NC(=O)c2ccccc2)cc1,-13.9% (inactive)
17,Cc1cccc(N2CCN(C(=O)COCc3cc(-c4ccc5c(c4)OCO5)on3)CC2)c1C,-8.35% (inactive)
18,O=C(CN1C(=O)CSC1=O)N1CCCC(Nc2ccc(F)cc2)C1 (configuration not stated),0.485% (inactive)
19,COc1ccc(N2C(=O)C3C(C2=O)C(C(=O)c2ccccc2)N2CCCC32)cc1 (configuration not stated),19.2% (inactive)
20,COc1ccc(Br)cc1C(=O)NC(=S)Nc1cc(-c2nc3ccccc3[nH]2)ccc1C,0% (active)
21,O=C(COc1ccc(S(=O)(=O)Nc2cccc(C(F)(F)F)c2)cc1)N1CCOCC1,-9.6% (inactive)
